Reference: paper PMC7819943, “Rice protein-binding microarrays: a tool to detect cis-acting elements near promoter regions in rice”
Over roughly 68,000 sequences, “fluorescence intensity (a.u.)” has its median near 9,100; the highest 2% begin near 16,000. The sample holds the highest values, similar sequences and a random draw of the others, so the mix is not that of the screen.

molecular target: OsWRKY34 (Oryza sativa, UniProt Q0JBA9 1-250); experiment: protein-binding microarray (RPBM); PBS, 2% BSA, 51.3 ng/ul salmon testes DNA, 50 uM zinc acetate, 200 nM TF, 25 C, 1 h; high values mean tight binding; conditions: protein: recombinant; tags: N-terminal polyhistidine and DsRed monomer fusion (pET32a); label: CyDye5-dUTP incorporated in the synthesized complementary strand; 3' TTTTT single-stranded linker to array surface; dsDNA, one strand shown
Method in brief: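 Transcription factors, each fused N-terminally to a polyhistidine tag and DsRed, were expressed in E. coli BL21-CodonPlus and purified on Ni–NTA. A custom Agilent array was made double-stranded by primer extension with Cy5-dUTP and blocked with 2% BSA. It was incubated with 200 nM protein in PBS, 2% BSA, salmon testes DNA and 50 µM zinc acetate at 25 °C for 1 h, then washed. The binding signal is per-feature fluorescence intensity (arbitrary units) read on an Axon 4000B scanner.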

Sequence of OsWRKY34 (Q0JBA9 entry or part of it): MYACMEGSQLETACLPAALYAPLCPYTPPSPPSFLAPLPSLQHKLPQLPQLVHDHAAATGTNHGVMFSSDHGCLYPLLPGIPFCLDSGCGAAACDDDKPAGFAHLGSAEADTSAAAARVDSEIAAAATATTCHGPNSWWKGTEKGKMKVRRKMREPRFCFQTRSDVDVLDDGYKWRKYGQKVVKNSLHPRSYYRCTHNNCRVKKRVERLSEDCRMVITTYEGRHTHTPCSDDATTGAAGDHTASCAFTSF

Sequence | binding signal
CAACGGCGGTGGCGGCGGCGGCGGCGGCGGGGCGGCGTCGCGGAGTCACCTAGTGCAG | 8370 fluorescence intensity (a.u.)
ACGTGTACGGCGCGGGGTGGAGGTGAGGGGTGGTGGGGCCCGGAGTCACCTAGTGCAG | 18000 fluorescence intensity (a.u.)
GTCCTCGTTTTTTTTTTCCTTCTCTTTTTCTTTTCCTTTTCGGAGTCACCTAGTGCAG | 9450 fluorescence intensity (a.u.)
GTTTGTTGCAGTTTGGTGTGTATGTTTGTTGCACTTTGATCGGAGTCACCTAGTGCAG | 9920 fluorescence intensity (a.u.)
ATTCTAGTAGTAGTTGTTTATCTTTGTTCTGTTGTTTCTTCGGAGTCACCTAGTGCAG | 8520 fluorescence intensity (a.u.)
TTTTTCTTTTCTTTTTTGCTTTTGAATTGTGGGGTTGTAACGGAGTCACCTAGTGCAG | 8790 fluorescence intensity (a.u.)
CGCCGCCGCCCTCACCCTCGCCGCCGCGCATCCCGCGGTCCGGAGTCACCTAGTGCAG | 8120 fluorescence intensity (a.u.)
CCGCCGGACTCTCAAAATCCCAAGTCTCAACTCGATCAGCCGGAGTCACCTAGTGCAG | 8170 fluorescence intensity (a.u.)
GGTGGGCGGAGTGGGAGGGGAGGCATCGGCGCCTCGGTGGCGGAGTCACCTAGTGCAG | 16800 fluorescence intensity (a.u.)
AAGCGATCGGGGCGGCGGAGGAGGTGGGTGGGAGGGAGGGCGGAGTCACCTAGTGCAG | 30200 fluorescence intensity (a.u.)
CAAGGCCCGCCCATCCGTCTCCTCACACTCTGGCACACCTCGGAGTCACCTAGTGCAG | 8580 fluorescence intensity (a.u.)
TTCGTTGTTGGTGGTGGTGGCGGGCGGAAGATGCGGTTGCCGGAGTCACCTAGTGCAG | 10000 fluorescence intensity (a.u.)
TTCTCTTGCTTCCTTTTTGGTCATTTGAGATAGCTTTATCCGGAGTCACCTAGTGCAG | 10300 fluorescence intensity (a.u.)
CCCCAACCCGCCGCCAGCCACCGAGCTCGCCACCGTCTCCCGGAGTCACCTAGTGCAG | 8970 fluorescence intensity (a.u.)
CTTCCAGGCAGTTGTTCTGTATCCTCTTCTTGTTGCAACACGGAGTCACCTAGTGCAG | 8920 fluorescence intensity (a.u.)
ATATACATGTGATAGCTTCGTCTCAAGATACATTGTCCTACGGAGTCACCTAGTGCAG | 9500 fluorescence intensity (a.u.)
GTCACTCCTACTCCCGCCACCACCGGCCCAATGGCGCCCCCGGAGTCACCTAGTGCAG | 9660 fluorescence intensity (a.u.)
TCTTTGTTTCCCGCGTTTTGTTGGGGATTCGATTTTCGGGCGGAGTCACCTAGTGCAG | 11100 fluorescence intensity (a.u.)
GTCGCCGCCTCCTCCTCTCCATCTCCGCTGCTATTATTGCCGGAGTCACCTAGTGCAG | 12900 fluorescence intensity (a.u.)
GTTGCCCTTTTGCTCCTGTTGTCTTCTCCGCTCCTGTCGTCGGAGTCACCTAGTGCAG | 9800 fluorescence intensity (a.u.)
ACCTGACGGCCCAACCAGGCGACCGCTCTCTCCGTTTTCCCGGAGTCACCTAGTGCAG | 8070 fluorescence intensity (a.u.)
CGCTCCACCACCCGCCCGCTCGCCCATTTCCTCTCCCTTTCGGAGTCACCTAGTGCAG | 12300 fluorescence intensity (a.u.)

Sequence | binding signal
CCCTCCGCTGAGGTTGCGGTTGATGATCTTTCATCAGTGACGGAGTCACCTAGTGCAG | 8590 fluorescence intensity (a.u.)
ATTGTTTTTTTTCTTTCTTTTTGCAAATCTCGCTTCGCTTCGGAGTCACCTAGTGCAG | 8540 fluorescence intensity (a.u.)
ATCTCTGATCCGTCCAGTTGACCCAAAGCTAGAGTCTTTCCGGAGTCACCTAGTGCAG | 10700 fluorescence intensity (a.u.)
TGTGAGGTGGGGTCGGGGTGGAAGTGGGTGAGGAGGGGTGCGGAGTCACCTAGTGCAG | 21700 fluorescence intensity (a.u.)
CTCGGGAGAGGGGAGGCGTAGATTCTTCTGTTGCTTCAGTCGGAGTCACCTAGTGCAG | 10300 fluorescence intensity (a.u.)
TAGGTGAGGGCGGTGCGCTTGTCGACGGGGTTGAAGGGGACGGAGTCACCTAGTGCAG | 10700 fluorescence intensity (a.u.)
TTCTCTGTTTCTTCTGCCTTCACCACCTGCTCCACATTTTCGGAGTCACCTAGTGCAG | 10900 fluorescence intensity (a.u.)
GAGGTAGTGGTTTAGAGGAGGAGGCGGAGAAGAGGAGGGACGGAGTCACCTAGTGCAG | 9020 fluorescence intensity (a.u.)
TCTCTGGTGGCTCCCTGGCGCTCCTCTTCACTCCATCCTCCGGAGTCACCTAGTGCAG | 9090 fluorescence intensity (a.u.)
AATGTTTGACACCGTTGACTTTTTAGTACGTGTTTGTCCACGGAGTCACCTAGTGCAG | 30200 fluorescence intensity (a.u.)
GAACCCACATCCCACCATGACGCGCAATTACCTCATTATCCGGAGTCACCTAGTGCAG | 17000 fluorescence intensity (a.u.)
CAAAACAGCCGCGTTTTGGCTCACTAGTCACTTGTTTGACCGGAGTCACCTAGTGCAG | 9710 fluorescence intensity (a.u.)
GTTTGTGTTCTTGGATTGGGTTGGGTTGGGTTGGTGAGGTCGGAGTCACCTAGTGCAG | 17600 fluorescence intensity (a.u.)
TATAGGTCCCACGCTATCTCAGTCGCCACATCAGCTAAAACGGAGTCACCTAGTGCAG | 8690 fluorescence intensity (a.u.)
CCTGCTATTGTACCTGCTCTAAGCCAGCTATAACCATATACGGAGTCACCTAGTGCAG | 8170 fluorescence intensity (a.u.)
CCCTGGTGTTTGGATTTGGTTGTTCCTCGCGATTGCATTTCGGAGTCACCTAGTGCAG | 15600 fluorescence intensity (a.u.)
ATGTTGTTTGTTATGATGCTGTTCTTTTGTTGTTGTTTACCGGAGTCACCTAGTGCAG | 11700 fluorescence intensity (a.u.)
CGATCCGCTTGCAGGCGGCGGCGGCGGGAGGGTGGTGGGGCGGAGTCACCTAGTGCAG | 18000 fluorescence intensity (a.u.)
TACGCGTTATTTGTTTTTCGCAGCGTTTCCTTTTTTTTTTCGGAGTCACCTAGTGCAG | 9540 fluorescence intensity (a.u.)
TGATTTATGAATTATGATTACTAATACTGTTTTTTGTCCTCGGAGTCACCTAGTGCAG | 8780 fluorescence intensity (a.u.)
TTGACTTTTGCTTGCACTGTTTGATTACTCGTCTTATTAACGGAGTCACCTAGTGCAG | 8670 fluorescence intensity (a.u.)
